Hits are enriched below; roughly 8.7% of the tested compounds scored in any of these assays.
G9a inh – blocks human histone lysine methyltransferase G9a; G9a H3K9 monomethylation, AlphaScreen, 2 h; Potency, µM (titrated, usually from 102 µM), for inactives: at the top dose activity, negative = inhibition, usual class: inhibitors; actives 8.8% (n = 350,000); AID 504332; note: % is set by controls: 0 for no effect and ±100 for the full control effect; nearly all actives have a fitted effect of over 75% in size
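AlphaScreen read-out: biotin-H3K9 peptide (500 nM) methylation by 20 nM enzyme with 20 uM SAM, 2 h at room temperature after 15 min compound preincubation; anti-monomethyl H3K9 antibody plus donor/acceptor beads, 10 min dark.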
Sfp inh – blocks B. subtilis Sfp PPTase activity | Biochemical Sfp PPTase activity, qHTS | Potency, µM, without a hit: largest response in the series, negative = inhibition, actives largely listed as inhibitors | actives 3.5% (n = 310,000) | AID 1490;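 note: the enzyme is Sfp with the accession as filed and its product quenches rhodamine fluorescence; 0% = enzyme reaction without inhibitor and -100% = no enzyme wells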
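Fluorescence-quenching assay: 15 nM Sfp-PPTase preincubated 15 min at room temperature with compound, then 5 uM rhodamine-CoA and 12.5 uM BHQ-2-labelled YbbR peptide added. Fluorescence (ex 525/em 598 nm) read at start and after 30 min; difference gives rate.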
HP1b chromo inh – blocks HP1-beta chromodomain binding to methylated histone tails | AlphaScreen HP1-beta / biotin-H3K9me3 peptide binding | AID 540317 | P83916 | actives 0.56% (n = 390,000) | Potency, µM (series often up to 114 µM), without a hit: at the highest dose activity change, negative = inhibition, usual class: inhibitors; note: nearly all actives have a fitted effect of over 70% in size
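Compound inhibition of the preformed complex between 50 nM HP1-beta and 50 nM biotinylated H3K9me3 peptide was read by AlphaScreen. Buffer was PBS pH 7.4 with 0.01% Tween-20. Incubations ran 30 min at room temperature, with 10 ug/mL donor/acceptor beads.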
BAZ2B block – inhibitors of human BAZ2B bromodomain; Q9UIF8; AlphaScreen BAZ2B-H3K14Ac peptide displacement; Potency, µM (doses to about 114 µM), without a hit: at the top dose activity change, negative = inhibition, most hits filed as inhibitors; actives 4.4% (n = 360,000); AID 504333; note: % is set by controls: 0 for no effect and ±100 for the full control effect; nearly all actives have a fitted effect of over 60% in size
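Complex of BAZ2B and biotin-H3K14Ac (50 nM apiece) forms over 30 min at RT, then faces library compounds up to 110 uM for another 30 min; AlphaScreen beads added, 20 min dark incubation, luminescence read.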
JMJD2A Tudor – blocks the human JMJD2A Tudor domain; O75164; AlphaScreen JMJD2A-Tudor / H3K4me3 peptide binding; Potency, µM (doses to about 114 µM), without a hit: at the highest dose activity change, negative = inhibition, actives largely listed as inhibitors; actives 4.4% (n = 390,000); AID 504339; note: % is set by controls: 0 for no effect and ±100 for the full control effect; nearly all actives have a fitted effect of over 50% in size
ALOX12 inh – ALOX12 (human) lipoxygenase inhibition; Potency, µM (top dose mostly 108 µM), without a hit: at the top dose activity change, negative = inhibition, actives largely listed as inhibitors; purified 12hLO, xylenol orange hydroperoxide absorbance; actives 1.1% (n = 580,000); note: % is set by controls: 0 for no effect and ±100 for the full control effect
Target sequence (P18054 whole entry, looked up): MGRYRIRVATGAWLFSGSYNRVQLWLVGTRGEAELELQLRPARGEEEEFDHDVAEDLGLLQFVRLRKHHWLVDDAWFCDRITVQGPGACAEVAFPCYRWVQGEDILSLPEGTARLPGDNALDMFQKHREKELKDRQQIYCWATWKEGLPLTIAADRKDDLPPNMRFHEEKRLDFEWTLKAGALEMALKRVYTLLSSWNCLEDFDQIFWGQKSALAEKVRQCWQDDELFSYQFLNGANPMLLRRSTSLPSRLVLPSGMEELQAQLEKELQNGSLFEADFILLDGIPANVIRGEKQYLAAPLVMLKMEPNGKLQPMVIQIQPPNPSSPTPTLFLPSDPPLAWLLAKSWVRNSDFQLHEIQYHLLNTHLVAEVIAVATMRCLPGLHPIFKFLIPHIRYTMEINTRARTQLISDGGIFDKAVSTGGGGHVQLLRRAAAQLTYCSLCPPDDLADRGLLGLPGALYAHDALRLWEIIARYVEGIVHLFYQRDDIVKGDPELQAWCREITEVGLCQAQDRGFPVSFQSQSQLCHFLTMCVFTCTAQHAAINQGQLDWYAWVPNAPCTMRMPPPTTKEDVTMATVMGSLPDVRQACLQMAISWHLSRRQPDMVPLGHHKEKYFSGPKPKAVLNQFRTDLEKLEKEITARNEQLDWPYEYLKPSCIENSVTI
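Purified human 12hLO at 150 nM in 25 mM Hepes, 0.01% Triton X-100, pH 7.0, preincubated 15 min at room temperature with compound. Reaction started with 40 uM arachidonic acid, 30 min at room temperature. Hydroperoxide measured by Fe-xylenol orange, 573/405 nm absorbance ratio.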
* marks the source's active call; other numbers are inactive results; ? = inconclusive; . = no result shown; ! = a repeat was not active; [ ] = another dose, or the depositor's remark. Calls come from the whole dose curve; as a rule, active = well fitted curve in the direction sought with a large enough effect; inconclusive = small, poorly fitted or top-dose-only effect, or another doubt; inactive = no such curve, though single readings can be large; an effect the other way counts as inactive or inconclusive. Potency is the fitted concentration of half-maximal effect.

SMILES | G9a inh | Sfp inh | HP1b chromo inh | BAZ2B block | JMJD2A Tudor | ALOX12 inh
CC(C)CNC(=O)C(Cc1ccccc1)NC(=O)C(c1ccccc1)c1ccccc1 (stereo unspecified) | . | . | . | . | . | -22%
Cc1ccc(S(=O)(=O)N(CC(=O)NCc2ccco2)C2CCCCC2)cc1 | ? | -15% | 9% | -34% | -23% | ?
COC(=O)C1=NN(N=O)C2(CC(=O)N(c3cc(C)cc(C)c3)C2=O)C1 (stereo unspecified) | 14µM* | -23% | 36% | -2% | ? | ?
Cc1ccc(CN2CCN(/N=C/c3ccccc3)CC2)cc1 | ? | 4% | ? | ? | ? | 0%
Cc1cccc[n+]1C1C(c2ccccc2)C(C#N)=C(C(=C=[N-])C#N)NC1(O)C1CC1 (stereo unspecified) | 40µM* | 2% | -19% | -35% | ? | .
CNC(=O)c1ccc(-c2sc3nc(N4CCOCC4)c4c(c3c2N)CC(C)(C)OC4)o1 | 7%[0.501 µM] | 79µM* | 39% | ? | -3% | 0%
CN1CCCCCCN(C(=O)c2nccc3ccccc23)[C@H]2CCC[C@H]2C1=O | . | . | . | . | . | 17%
S=c1[nH]nc(-c2ccccc2)n1/N=C/c1cccc(Br)c1 | -43%[0.501 µM] | 10% | 17% | -2% | -25% | 6%
Cc1onc(-c2c(F)cccc2Cl)c1C(=O)Nc1cccc(S(=O)(=O)NCc2ccco2)c1 | 56µM* | 0% | -18% | . | -33% | 3%
COc1ccc(NC(=O)CCCN2C(=O)COc3ccc(C)cc32)cc1OC | -9%[59 µM] | . | -6% | -13% | -24% | -3%
CCN(CC)c1ccc(NC2CC(=O)N(CCc3ccc(OC)cc3)C2=O)cc1 (stereo unspecified) | ? | 32µM* | ? | 35µM* | 40µM* | ?
COCCN1CCC(C(=O)Nc2ccc(Oc3ccccc3F)cc2)CC1 | . | . | . | . | . | -3%
CCN(CC)c1ccc(NC(=S)NC(=O)c2ccco2)cc1 | 28µM* | 35µM* | 45µM* | 18µM* | 28µM* | ?
COc1ccccc1N1CCN(CCc2n[nH]c(=S)n2-c2ccccc2)CC1 | ? | -11% | 2% | 50µM* | 18µM* | ?
O/N=C(/Cc1ccccc1)c1ccc(O)cc1O | . | . | . | . | . | -47%
COC(=O)c1ccc(NC(=O)Nc2ccc3c(c2)nc(C)n3C)cc1 | -2% | -5% | 28% | 0% | -4% | -4%
Cc1ccc(C(=O)N/C(=C\c2ccco2)C(=O)N2CCCCC2)cc1 | 45µM* | 0% | ? | -13% | -20% | ?
COc1ccc(Br)cc1CSc1nnc(C)n1C1CC1 | . | . | . | . | . | 12%
NNC(=O)c1[nH]c2ccc([N+](=O)[O-])cc2c1-c1ccccc1 | ? | -2% | 22% | -15% | -29% | 24%
Cc1c(C=O)c2ccccn2c1C(=O)c1ccccc1Cl | 8%[2.33 µM] | 9% | 13% | 3% | -14% | -3%
Nc1nc(C23CC4CC(CC(Cl)(C4)C2)C3)cs1 | 6%[59 µM] | 6% | 9% | 71µM* | -26% | 182%
Nc1nc(CN2CCN(C(=O)c3cc(Cl)cc(Cl)c3)CC2)nc2ccccc12 | . | . | . | . | . | 6%
Cc1cccc(C)c1-n1c(C)cc(/C=N\Nc2ccc([N+](=O)[O-])cn2)c1C | ? | -6% | -23% | -13% | 28µM* | 0%
CON(C)S(=O)(=O)c1ccc2c(c1)N(Cc1ccc(C)cc1)C(=O)C1CCCN21 (stereo unspecified) | 25µM* | 9% | 38% | -22% | -17% | -16%
NC(N)=N/N=C/c1ccc(OCc2ccc(Cl)cc2)cc1 | ? | 22µM* | -9% | -7% | ? | ?
SMILES | G9a inh | Sfp inh | HP1b chromo inh | BAZ2B block | JMJD2A Tudor | ALOX12 inh
COc1ccc(Nc2c(-c3ccc(F)cc3)nc3nc(C)cc(C)n23)cc1 | . | . | . | . | . | -26%
CCC(=O)Nc1c(-c2cccs2)c(=O)c2ccccc2n1C | ? | 89µM* | 20% | -37% | -19% | -5%
COc1cc(OC)cc(C(=O)NC(=S)Nc2nnn(C)n2)c1 | 10µM* | 35µM* | ? | ? | ? | 0%
COC(=O)Cn1c(CCS(=O)(=O)c2ccc(C)c(C)c2)nc2ccccc21 | ? | 11% | 22% | 6% | 15% | 18%
Cc1nnc(N2CCCC(C(=O)NCc3ccc(OC(C)C)cc3)C2)c2nn(-c3ccccc3)c(C)c12 (stereo unspecified) | . | 89µM* | 57% | -8% | -18% | ?
O=C(O)c1c2c(nc3ccccc13)/C(=C/c1cccc([N+](=O)[O-])c1)CCC2 | 0% | 10% | 13% | -7% | -2% | 40µM*
Cc1cc(Cl)ccc1NC(=S)NC(C)(C)C | 12% | -2% | 48% | -14% | 9% | -10%
COc1ccc(C(=O)N2CC(Oc3ccc(F)cc3F)C2)cc1 | . | . | . | . | . | 2%[6.33 µM]
CCCCOC(=O)COc1ccc2c(=O)c(Oc3cc(C)cc(C)c3)coc2c1 | . | . | . | . | . | -9%
CC1CN(CCCCOc2ccc(Cl)c3ccccc23)CC(C)O1 (stereo unspecified) | . | 79µM* | -33% | ? | 11µM* | ?
CCCn1cc(-c2ccncc2)cc1C(=O)NC(C)c1ccc(OC)cc1 (stereo unspecified) | . | . | . | . | . | 31%
O=C(CSc1ccc(Cl)cc1)NCc1ccco1 | . | 89µM* | 38% | -34% | -15% | -7%
CC(CC(=O)Nc1nnc(C(C)(C)C)s1)c1ccccc1 (stereo unspecified) | 25µM* | 50µM* | 9% | -5% | -17% | -9%
C=CCn1c(=O)c2c(nc(-n3nc(C)cc3C)n2CC(C)C)n(C)c1=O | . | . | . | . | . | -4%
COc1cc(NC(=O)c2ccccc2)c(OC)cc1NC(=O)CN1CCCCC1 | ? | 10% | -12% | ? | -32% | 0%
CN(Cc1ccsc1)C(=O)CC1C=CCC1 (stereo unspecified) | . | . | . | . | . | -17%
